Paper PMC5540273 (PLoS ONE, 2017)

Legend:
Settings in all cases: concentration: 1 μM, replicates: in singlicate; n = 1
IRAK4 = system: IRAK4
ITK = system: ITK
[1] = system: JAK1(JH1domain-catalytic)
[2] = system: JAK1(JH2domain-pseudokinase)
[3] = system: JAK2(JH1domain-catalytic)
[4] = system: JAK3(JH1domain-catalytic)
JNK1 = system: T1, JNK1
T1 construct: gene MAPK8

JNK2 = system: T2, JNK2
T2 construct: gene MAPK9

JNK3 = system: T3, JNK3
T3 construct: gene MAPK10

KIT-autoinhibited = system: KIT-autoinhibited
KIT = system: KIT
LATS1 = system: LATS1
LATS2 = system: LATS2
LCK = system: LCK
LIMK1 = system: LIMK1
LIMK2 = system: LIMK2
LKB1 = system: T4, LKB1
T4 construct: gene STK11

LOK = system: T5, LOK
T5 construct: gene STK10

LRRK2 = system: LRRK2
LTK = system: LTK
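Note: KINOMEscan kinase panel screen.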

Compound	%Inh (IRAK4)	%Inh (ITK)	%Inh [1]	%Inh [2]	%Inh [3]	%Inh [4]	%Inh (JNK1)	%Inh (JNK2)	%Inh (JNK3)	%Inh (KIT-autoinhibited)	%Inh (KIT)	%Inh (LATS1)	%Inh (LATS2)	%Inh (LCK)	%Inh (LIMK1)	%Inh (LIMK2)	%Inh (LKB1)	%Inh (LOK)	%Inh (LRRK2)	%Inh (LTK)
CCn1c(-c2ccccn2)nc2cnccc21 [SB-736398]	37%	0%	0%	0%	17%	0%	24%	19%	8%	0%	0%	0%	0%	12%	13%	0%	0%	0%	31%	1%
Fc1cc(Cl)ccc1Nc1ccnc2cc(I)ccc12 [GW551191]	14%	13%	0%	0%	1%	0%	18%	29%	10%	0%	49%	0%	0%	24%	0%	0%	0%	0%	37%	13%
COC(=O)c1c(-c2ccccc2)c2cc(OC)ccc2c(=O)n1Cc1ccccc1	10%	9%	10%	0%	0%	0%	66%	68%	85%	6%	93.3%	31%	0%	0%	0%	0%	8%	9%	0%	11%
O=C(Nc1n[nH]c2cc(-c3cccc(F)c3F)ccc12)C1CC1 [SB-733894]	0%	0%	0%	67%	27%	18%	32%	0%	1%	6%	18%	0%	22%	0%	0%	0%	0%	0%	0%	0%
Cc1cc(NCC(c2ccccc2)c2ccccc2)nc(NCc2ccc(C(F)(F)F)cc2)n1 [GW497681]	8%	0%	10%	0%	0%	0%	0%	0%	0%	0%	6%	0%	5%	0%	0%	9%	12%	0%	0%	0%
COc1ccc2nc(-c3cccc(C)n3)nc(Nc3ccncc3)c2c1 [GSK204919]	0%	13%	0%	80%	10%	0%	0%	60%	36%	0%	26%	0%	0%	4%	20%	3%	0%	0%	0%	0%
Cc1ccccc1-n1cnc2c(N)ncnc21 [SKF-97510]	0%	1%	5%	0%	0%	0%	0%	0%	0%	0%	0%	0%	3%	100%	16%	15%	0%	0%	0%	0%
COc1cc2nccc(Nc3ccc(NC(=O)c4ccc(C)cc4)c(O)c3)c2cc1OC.Cl [GW440132]	0%	20%	12%	0%	0%	0%	16%	29%	7%	0%	38%	0%	0%	83%	4%	1%	2%	0%	28%	0%
Cc1cccc(-c2nc(Nc3ccncc3)c3ccccc3n2)n1 [GW855857]	0%	24%	0%	74%	0%	0%	0%	6%	21%	0%	10%	3%	0%	9%	12%	5%	18%	37%	0%	21%
COc1cc2ncnc(Nc3ccc4nc(-c5ccccc5)[nH]c4c3)c2cc1OC.Cl [GW282450]	13%	14%	6%	0%	0%	0%	18%	26%	19%	0%	72%	0%	0%	33%	0%	0%	0%	5%	0%	11%
Cl.c1ccc(-c2n[nH]cc2-c2ccnc(-c3ccc(CN4CCOCC4)cc3)c2)nc1 [GW776245]	0%	0%	0%	2%	0%	0%	31%	17%	20%	0%	8%	3%	0%	0%	5%	19%	18%	0%	0%	28%
Cc1ccc(NC(=O)Nc2cc(C(C)(C)C)nn2-c2ccccc2)cc1 [GSK1014915]	23%	12%	0%	0%	13%	0%	45%	39%	10%	0%	98.6%	31%	0%	24%	5%	0%	0%	60%	0%	67%
Cc1cc(N2Cc3ccccc3C2)nc(Nc2ccc(S(=O)(=O)N3CCOCC3)cc2)n1.Cl [GSK1669917]	0%	0%	11%	0%	0%	0%	3%	13%	1%	3%	0%	29%	10%	4%	0%	16%	12%	0%	0%	0%
O=S(=O)(c1ccc(-c2ccnc3[nH]ccc23)cc1)N1CCCC1 [GSK846226]	2%	10%	16%	3%	86%	0%	26%	24%	17%	0%	23%	0%	68%	5%	7%	21%	5%	0%	0%	0%
O=C(Nc1ccc2c(c1)OCO2)NC1CCN(c2ccnc(Nc3ccc(F)cc3)n2)C1 (stereo not drawn) [GSK1379724]	21%	8%	18%	0%	13%	0%	33%	23%	24%	0%	54%	0%	0%	12%	41%	0%	0%	0%	28%	0%
COc1ccc(Nc2nccc(NCCNC(=O)Nc3ccccc3F)n2)cc1 [GSK1379901]	20%	9%	15%	0%	25%	0%	56%	15%	11%	0%	57%	44%	0%	20%	4%	3%	0%	0%	0%	0%
COc1cccc(-c2cc(-c3c[nH]nc3-c3ccccn3)ccn2)c1 [GW680338]	0%	2%	7%	0%	0%	0%	42%	40%	50%	0%	9%	64%	0%	10%	0%	15%	1%	10%	6%	0%
CS(=O)(=O)c1ccc(-c2nc3n(c2-c2ccncc2)CCC3)cc1 [SKF-105942]	23%	7%	6%	0%	0%	0%	41%	16%	0%	7%	0%	0%	0%	8%	19%	0%	0%	0%	0%	0%
CC1=C(C(=O)Nc2cc3cn[nH]c3cc2F)C(c2ccc(C(F)(F)F)cc2)CC(=O)N1 (stereo not drawn) [GSK429286]	17%	13%	40%	0%	62%	29%	21%	25%	15%	0%	9%	0%	39%	22%	0%	0%	0%	0%	12%	0%
Cc1cccc(-c2nc(-c3ccc(S(C)(=O)=O)cc3)sc2-c2ccnc(NCCc3ccccc3)c2)c1	9%	0%	2%	4%	8%	0%	0%	0%	0%	0%	98.4%	13%	0%	0%	0%	4%	0%	0%	0%	0%
CN(C)CCN(C)C(=O)c1cc(-c2ccncc2)c(-c2ccc(Cl)c(O)c2)o1.Cl.Cl [SB-710397]	43%	13%	18%	0%	49%	0%	27%	29%	35%	0%	0%	3%	0%	34%	0%	0%	0%	72%	0%	11%
